Screening data: PubChem BioAssay, Broad Institute
Only a selection was taken, and hits are over-represented in it overall.
miR122 inh: activators of miR-122 sensor in Huh7 cells; Huh7 psiCHECK-miR122 Renilla luciferase sensor, 48 h; activation, % at 12.5 µM; hit rate 0.14% among 340,000;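 active means mean activation of 30% or more, with every replicate also reaching 30%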;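 further: 0% = median of neutral control wells and 100% = median of positive control wells; higher luciferase signal means stronger suppression of miR-122 activity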
* = called active by the depositor.

SMILES	miR122 inh
O=C1NC(=O)C(CCc2ccncc2)(Cc2cccc(Cl)c2Cl)C(=O)N1c1ccc(Br)cc1 (centres undefined)	-491
O=P(Nc1ccccc1)(Nc1ccccc1)Oc1ccc(Cl)cc1	-322
COc1ccc(NP(=O)(Oc2ccc(Cl)cc2)Oc2ccc(Cl)cc2)cc1OC	-136
CCCCn1nnnc1C(c1cccc(OC)c1OC)N1CCC2(CC1)C(=O)NCN2c1ccccc1 (centres undefined)	-92
Cc1ccc(OP(=O)(Nc2cccc(C)c2)Oc2ccc(C)cc2)cc1	-187
CN1CCN(c2ccc([N+](=O)[O-])c3no[n+]([O-])c23)CC1	35*
O=c1cc(C2CCNCC2)[nH][nH]1	-156
Cc1ccc(C(=O)Nc2ccc(Cl)cc2C(=O)c2ccccc2)cc1	-114
COc1ccc(C2SCC(=O)Nc3c2c(=O)[nH]n3C2CCCCCC2)cc1 (centres undefined)	37*
C[C@@H]1O[C@@H](O[C@H]2C[C@@H](O)[C@]3(CO)[C@H]4[C@H](O)C[C@]5(C)[C@@H](C6COC(=O)C6)CC[C@]5(O)[C@@H]4CC[C@]3(O)C2)[C@H](O)[C@H](O)[C@H]1O (some centres undefined)	-114
